Compound activity deposited in PubChem by National Center for Advancing Translational Sciences (NCATS).
A selection: hits, their analogues and other compounds. The true share with any hit is near 9.5%.
Pf growth 96h – inhibits malaria parasite growth, 96 h. P. falciparum luciferase reporter growth, 96 h. Potency, µM (titrated, usually from 28.7 µM), actives largely listed as inhibitors. 6.9% of 320,000 active
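Readout is luminescence from an integrated firefly luciferase in P. falciparum. Red cells, 2% hematocrit and 0.05% parasitemia final, were cultured with compound through two parasite generations (96 hours) at 37 C, 5% CO2.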
Pf growth 48h – inhibits P. falciparum growth in the first generation, 48 h; P. falciparum luciferase growth in erythrocytes, 48 h; 5.9% of 310,000 active; Potency, µM (series often up to 28.7 µM), most hits filed as inhibitors
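Luciferase-expressing parasites in RBCs, 2% Hct / 0.1% parasitemia final; RPMI 1640 + 0.5% Albumax; 37 C, 5% CO2, one generation; luminescence read-out, lower signal = inhibition.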
NS1 function inh – blocks influenza NS1 protein function; Potency, µM (doses to about 46.1 µM); 0.4% of 270,000 active; AID 2326; calls by dose curve; also: actives are rising curves; nearly all actives have a fitted effect of over 50% in size
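OD600 was taken as the measure of yeast growth restored by compound in an NS1-expressing S. cerevisiae strain. Cells had been washed out of glucose medium and diluted 1:100 into galactose -URA medium, pH 6.0.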
SARS PLP yeast – SARS-CoV PLP inhibition in yeast | S. cerevisiae expressing SARS-CoV PLpro, growth rescue | Potency, µM (titrated, usually from 32.9 µM), hits mostly activators | 0.19% of 330,000 active; calls by dose curve; also: nearly all actives have a fitted effect of over 55% in size
RE007 growth inh – less growth of the S. pombe RE007 Vpr strain | S. pombe RE007 Vpr strain, BacTiter-Glo ATP luminescence, 24 h | Potency, µM (doses to about 92.2 µM), most hits filed as inhibitors | 0.21% of 360,000 active | AID 651644; active = well fitted falling curve with a large enough effect; inconclusive = small, poorly fitted or top-dose-only effect; inactive = no such curve, though single readings can be large or run the other way; also: nearly all actives have a fitted effect of over 50% in size
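Fission yeast strain RE007, carrying one chromosomally integrated HIV-1 vpr copy, was seeded at OD 0.01 in PMG+AL medium with 23 nL pinned compound. After 24 h at 30 °C and 99% humidity, viability was read by BacTiter-Glo luminescence.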
Each line names hits and unclear results; the compound was inactive in the other large screens; ! = repeats disagree. Unless noted, calls follow the shape of the dose curve; as a rule, active = well fitted inhibition curve with a large enough effect; inconclusive = small, poorly fitted or top-dose-only effect, or another doubt; inactive = no such curve, though single readings can be large or run the other way.

CN1CCN(C2CCN(c3cccc(Cl)c3)CC2)CC1CCO (stereo unspecified)	none
CCCCN=C1NC(=O)C(CC(=O)NCCc2ccc(OC)cc2)S1 (stereo unspecified)	Pf growth 96h inconclusive, Pf growth 48h inconclusive
O=C(Nc1c(C(=O)O)[nH]c2ccc(F)cc12)c1cccc(C(F)(F)F)c1	none
CCOC(=O)c1cc(C(=O)OCC)c(=O)[nH]c1N1CCCCC1	Pf growth 96h inconclusive, Pf growth 48h inconclusive (no result: NS1 function inh)
c1ccc(-c2nn3c(C4CCCCC4)nnc3s2)nc1	none
COc1ccc(C2(CNC(=O)c3cccc([N+](=O)[O-])c3)CCCCC2)cc1OC	Pf growth 96h 5.9µM, Pf growth 48h inconclusive
O=C(Nc1cccc(Cl)c1)c1ccc(-n2cncn2)c([N+](=O)[O-])c1	Pf growth 96h inconclusive, Pf growth 48h 12µM
CC(C)(C)C(=O)Nc1ccccc1N1CCN(C(=O)c2ccc(Cl)cc2)CC1	Pf growth 96h inconclusive, Pf growth 48h 10µM
CC(C)Cn1nc(NC(=O)c2ccco2)c2cc3ccccc3nc21	Pf growth 96h inconclusive
O=C(CSc1nccn1Cc1ccccc1)NC1CCCC1	SARS PLP yeast 13µM, RE007 growth inh inconclusive
COC(=O)C1=C(c2ccc(F)cc2OCc2ccccc2)C[C@@H]2CC[C@H]1N2C(=O)NCc1ccccc1Br	Pf growth 96h 1.31µM, Pf growth 48h 4.15µM (no result: NS1 function inh)
O=C(CSc1nnc(-c2cccnc2)o1)Nc1ccccc1F	none (no result: NS1 function inh)
COc1ccc(NC(=O)Nc2nnc(Cc3ccc(OC)c(OC)c3)s2)cc1	Pf growth 96h 11.7µM
Cc1ccc(C(=O)c2cc([N+](=O)[O-])ccc2N2CCCCC2)c(C)c1	Pf growth 96h 13µM, Pf growth 48h 12µM
Cc1cccc(C)c1N(CC(=O)NCc1ccccc1)C(=O)c1csnn1	Pf growth 96h inconclusive
CCN(CC(O)Cn1c2ccccc2c2ccccc21)S(=O)(=O)c1ccc(C)cc1 (stereo unspecified)	NS1 function inh inconclusive (no result: Pf growth 96h, Pf growth 48h)
O=C(c1nc2ccc([N+](=O)[O-])cc2[nH]c1=O)[C@@H](O)c1ccc2c(c1)OCO2	none (no result: Pf growth 96h, Pf growth 48h, SARS PLP yeast, RE007 growth inh)
CCOC(=O)C1(C)CCCN(C(=O)c2cc(F)ccc2C)C1 (stereo unspecified)	none (no result: Pf growth 96h, Pf growth 48h, NS1 function inh, SARS PLP yeast)
CNC(=O)COc1coc(CN2CCN(C(=O)c3ccco3)CC2)cc1=O	Pf growth 96h inconclusive (no result: NS1 function inh)
CCN(CC)S(=O)(=O)c1ccc(C(=O)NNC(=O)c2cccs2)cc1	Pf growth 96h 0.15µM
C[C@@H]1C(=O)NC2=Nc3cccc(Cl)c3CN21	none (no result: SARS PLP yeast, RE007 growth inh)
COc1ccc(CCNC(=O)c2cccc(S(=O)(=O)N3CCc4ccccc4C3)c2)cc1	Pf growth 96h inconclusive, Pf growth 48h 9.28µM (no result: NS1 function inh)
O=C(Nc1cccc(Oc2ccc(C(=O)O)c(C(=O)O)c2)c1)c1ccc(-c2ccccc2)cc1	Pf growth 48h 1.65µM
CCOC(=O)N1CCN(Cc2c(O)ccc3ccccc23)CC1	none
CN(CCO)c1cccc2c1S(=O)(=O)N[C@@H](Cc1ccccc1)CO2	none (no result: Pf growth 96h, Pf growth 48h, NS1 function inh, SARS PLP yeast)
CCc1ccccc1NC(=O)/C(=C/c1ccco1)c1ccccc1	Pf growth 96h 1.9µM (no result: Pf growth 48h)
O=C1C(Cl)=C(NCc2cccnc2)C(=O)c2ccccc21	Pf growth 96h 8.3µM, Pf growth 48h 9.3µM, RE007 growth inh inconclusive
Cc1cc(=O)oc2cc(OCC(=O)Nc3c(C)n(C)n(-c4ccccc4)c3=O)c(Cl)cc12	none (no result: NS1 function inh)
CC1(C)Cc2cccc(OCC(=O)N3CCN(S(=O)(=O)c4ccc(F)cc4)CC3)c2O1	Pf growth 96h 9.3µM, Pf growth 48h inconclusive
COc1cccc(OCC(=O)NNC(=O)C(=O)Nc2cccc(C)c2)c1	none
CCc1ccc(C2C(C#N)=C(N)SC(N)=C2C#N)cc1	Pf growth 48h 5.86µM
O=C(O)c1cccc(S(=O)(=O)N2CCN(C(c3ccccc3)c3ccccc3)CC2)c1	Pf growth 96h 13µM, Pf growth 48h 10µM (no result: NS1 function inh)
CCc1nc2c(OCc3ccc4c(c3)OCO4)cccn2c1N(C=O)Cc1ccccc1	none (no result: Pf growth 96h, Pf growth 48h, NS1 function inh, SARS PLP yeast)
COc1cc(OC)c(OC)cc1CN(C)C(c1ccccc1)c1nnnn1-c1ccccc1C (stereo unspecified)	Pf growth 96h 10µM, Pf growth 48h inconclusive
CCOc1ccc(C(=O)NCc2ccco2)cc1Cl	Pf growth 96h inconclusive, Pf growth 48h inconclusive
Oc1c(CN2CCN(c3ccccn3)CC2)cc(Cl)c2cccnc12	Pf growth 48h 2.3µM, RE007 growth inh inconclusive (no result: Pf growth 96h)
CC1CN(C(=O)C(Sc2ccccc2)c2ccccc2)CC(C)O1 (stereo unspecified)	Pf growth 96h 10µM, SARS PLP yeast inconclusive
COC(=O)c1ccccc1NC(=S)N(Cc1ccc2c(c1)OCO2)Cc1cc2ccc(OC)cc2[nH]c1=O	Pf growth 48h 9.3µM, NS1 function inh inconclusive
CCOc1ccc(CCNC(=O)c2ccc(N3CCCC3=O)cc2)cc1OCC	Pf growth 96h inconclusive (no result: SARS PLP yeast)
COc1ccc(CCn2c(C)cc3c(c2=O)C(c2ccc4c(c2)OCO4)C(C#N)=C(N)O3)cc1OC (stereo unspecified)	Pf growth 48h 8.3µM (no result: Pf growth 96h)
COCCn1c(=NC(=O)c2ccc(S(=O)(=O)N3CCc4ccccc4C3)cc2)sc2cc(OC)ccc21	Pf growth 96h 5.22µM, Pf growth 48h inconclusive
Clc1ccc(/C=C\c2nc(Cl)c(-c3ccc(Cl)cc3)c(Cl)n2)cc1	none (no result: Pf growth 96h, Pf growth 48h, SARS PLP yeast, RE007 growth inh)
Nc1nnnn1/N=C/c1ccccn1	Pf growth 96h 6.6µM
CCOc1ccc(CCNC(=O)c2ccc(S(=O)(=O)N3CCCC3)cc2)cc1OCC	Pf growth 96h inconclusive, Pf growth 48h 11.7µM (no result: NS1 function inh)
CCOC(=O)C1CCCN(C(=O)c2cn(C)c(=O)c3cc(OC)c(OC)cc23)C1 (stereo unspecified)	Pf growth 96h 6.6µM
Cc1cc(C)nc(NC(=O)Nc2ccc(F)cc2F)n1	none
CC(=O)N1CCOc2cc(S(=O)(=O)Nc3c(C)cccc3C(C)C)c(Cl)cc21	Pf growth 96h 5.2µM, Pf growth 48h 8.3µM (no result: NS1 function inh, RE007 growth inh)
C=C(c1ccc(O)cc1)c1ccc(O)cc1	none
COc1ccc(C(=O)N2C[C@H]3C[C@@H](C2)c2cccc(=O)n2C3)cc1OC	none
O=C(/C=C1\NC2(CCCC2)Cc2ccccc21)N1CCOCC1	Pf growth 96h inconclusive, Pf growth 48h inconclusive
Cc1cc(C)c2[nH]c(O)c(N=NC(=S)NCC3CCCO3)c2c1 (stereo unspecified)	Pf growth 96h inconclusive, Pf growth 48h inconclusive
O=[N+]([O-])c1ccccc1OCCCn1cnc2ccccc21	Pf growth 96h 2.3µM
